A selection: hits, their analogues and other compounds. The true share with any hit is near 14%.
Pf growth 96h: inhibits malaria parasite growth, 96 h. P. falciparum luciferase reporter growth, 96 h. Potency, µM (doses to about 28.7 µM), for the others: at the top dose activity change, negative = inhibition, most hits filed as inhibitors. 320,000 compounds, 6.9% hits; note: potency is the fitted concentration of half-maximal effect
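P. falciparum expressing integrated firefly luciferase grown in erythrocytes (2% hematocrit, 0.05% parasitemia final) with compounds for 96 hours at 37 C, 5% CO2. Growth inhibition read as loss of luminescence after adding luciferase detection reagent.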
Sm TGR block: inhibitors of Schistosoma mansoni thioredoxin glutathione reductase; AID 485364; Q962Y6; 360,000 compounds, 3% hits; Potency, µM (titrated, usually from 114 µM), inactives show at the highest dose activity change, negative = inhibition, usual class: inhibitors; purified TGR, DTNB reduction, TNB absorbance 405 nm; note: potency is the fitted concentration of half-maximal effect; nearly all actives have a fitted effect of over 60% in size
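Kinetic colorimetric format: TGR-catalysed, NADPH-driven DTNB reduction monitored via TNB absorbance. Enzyme dispensed at 20 nM; compound exposure 15 min at room temperature before reaction start.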
HCMV antiviral: inhibitors of human cytomegalovirus; HFF cells, HCMV-luciferase reporter, 72 h; hits give low values; activity change, negative = inhibition, % at 57.5 µM; 410,000 compounds, 4.5% hits; in the data active = activity change below about -60%; inconclusive = no clear call, values can overlap the other calls; inactive = above about -39%
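Cell-based, HFFs, 1000 cells/well, 16 h 37C; cpds in DMSO + HCMV-luc, MOI 1 PFU/cell; 72 h 37C; OneGlo luminescence after 5 min RT; norm. to buffer vs Salinomycin 10uM.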
Pf growth 48h: P. falciparum growth inhibition at 48 hours (one generation) | P. falciparum luciferase growth in erythrocytes, 48 h | Potency, µM (highest dose often 28.7 µM), inactives show at the highest dose activity change, negative = inhibition, most hits filed as inhibitors | 310,000 compounds, 5.9% hits | AID 504832; note: potency is the fitted concentration of half-maximal effect
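Read-out is firefly luciferase luminescence from an integrated reporter in P. falciparum, so falling signal marks reduced parasite growth. Infected erythrocytes were at 2% hematocrit and 0.1% parasitemia (final) in Albumax-supplemented RPMI 1640.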
FBPA Giardia inh: blocks Giardia fructose-bisphosphate aldolase activity; A8B2U2; purified Giardia FBPA; Potency, µM (doses to about 59.6 µM), without a hit: at the top dose activity, negative = inhibition, usual class: inhibitors; 290,000 compounds, 0.71% hits; note: potency is the fitted concentration of half-maximal effect; nearly all actives have a fitted effect of over 55% in size
Target sequence (A8B2U2 whole entry, looked up): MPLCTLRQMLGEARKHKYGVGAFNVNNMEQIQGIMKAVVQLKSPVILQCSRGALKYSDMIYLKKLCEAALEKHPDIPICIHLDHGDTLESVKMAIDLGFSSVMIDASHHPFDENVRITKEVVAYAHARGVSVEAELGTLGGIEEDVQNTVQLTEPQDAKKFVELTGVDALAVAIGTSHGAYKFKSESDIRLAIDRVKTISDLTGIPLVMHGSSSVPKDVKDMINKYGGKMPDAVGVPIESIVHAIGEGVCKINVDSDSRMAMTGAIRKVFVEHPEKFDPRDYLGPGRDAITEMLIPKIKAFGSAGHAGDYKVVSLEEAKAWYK
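Giardia FBPA (40 nM reagent) was preincubated 10 min at RT with compound (up to 57.5 uM final), then substrate plus GAPDH/TPI/NAD/arsenate coupling system with diaphorase/resazurin was added; resorufin fluorescence (525/598 nm) was read after 20 min.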
Active calls of the source: *; i = inactive; ? = inconclusive; · = no result shown; [ ] = another dose, or the depositor's remark. Unless noted, calls come from the whole dose curve; as a rule, active = well fitted curve in the direction sought with a large enough effect; inconclusive = small, poorly fitted or top-dose-only effect, or another doubt; inactive = no such curve, though single readings can be large; an effect the other way counts as inactive or inconclusive. % is set by controls: 0 for no effect and ±100 for the full control effect.

SMILES	Pf growth 96h	Sm TGR block	HCMV antiviral	Pf growth 48h	FBPA Giardia inh
O=c1[nH]c2ccc(NCc3ccccc3F)cc2[nH]1	·	-34.4%	-7.4	·	·
CCOC(=O)c1cnn(CCOC(=O)Cc2cccs2)c1NC(=O)Cc1cccs1	9.28µM*	-2.0%	13.3	69.2%	-0.3%
O=C(Cc1sc(-c2ccccc2)nc1-c1ccccc1)Nc1ccc(Cl)cc1	?	19.5%	-76.0*	·	3.7%
O=C1CCN(Cc2nc(-c3ccc(Cl)cc3)no2)CCN1	10.4µM*	-23.7%	-29.1	19.8%	-0.2%
CC(NC(=O)/C(C#N)=C/c1ccc(Cl)c([N+](=O)[O-])c1)c1ccccc1 (stereo not drawn)	2.9%	?	-99.5*	-22.7%	-14.5%
CC(=O)N1c2ccc(S(=O)(=O)NCCC(=O)N(C)Cc3ccccc3)cc2CC1C (stereo not drawn)	7.38µM*	1.3%	12.9	1.1%	4.7%
Cc1oc2ccc(OC(=O)N(C)C)cc2c1C(=O)OC(C)C	2.94µM*	2.0%	-10.0	?	6.2%
CC(=O)Nc1nnc(-c2ccc3c(c2)CCCC3)o1	?	1.5%	-26.4	·	-8.9%
CCN1C(=O)[C@H]2[C@@H](c3ccc(-c4cccc(Cl)c4)c(OC)c3)N[C@@](CC(C)C)(C(=O)OC)[C@H]2C1=O	0.233µM*	-21.6%	-4.3	0.329µM*	·
NC(=O)c1ccc(NC(=O)CSc2nnc(C3CCCCC3)n2N)cc1	31.1%	-29.0%	6.7	29.4%	2.7%
CCCCn1c(C)csc1=Nc1cccnc1	?	-22.9%	-63.3*	-0.6%	7.0%
Cc1noc(C)c1COc1ccccc1C(=O)N1CCN(S(=O)(=O)c2ccccc2C(F)(F)F)CC1	?	2.5%	-18.4	14.7µM*	·
CC(C)Cn1c(=O)c2ccccc2n2c(CCC(=O)NC(C)c3ccccc3)nnc12 (stereo not drawn)	·	4.8%	?	·	·
NC(=O)Cn1c(=O)n(CCCCCC(=O)NCc2ccc3c(c2)OCO3)c(=O)c2sccc21	·	5.2%	2.2	·	·
Cc1ccc(NC(=O)C2=C(C(=O)O)CCCC2)cc1F	-26.9%	-4.3%	-3.4	29.9%	4.4%
O=C(CCN1CCCCC1)Nc1ccc2c(c1)C(=O)c1ccc(NC(=O)CCN3CCCCC3)cc1C2=O	·	·	·	·	0.0%
Cn1ncc([N+](=O)[O-])c1C(=O)Nc1nc2ccccc2n1CCN1CCCCC1	-16.9%	0.3%	-15.4	?	-2.8%
COc1ccccc1-n1c(=O)oc2ccc(Cl)cc2c1=O	-26.9%	5.9%	-95.3*	?	-4.1%
COC(=O)[C@H](CC(C)C)N(Cc1ccccc1)S(=O)(=O)N(Cc1ccc(OC)cc1)[C@@H](CC(C)C)C(=O)OC	·	·	-66.2*	·	·
Cc1ccc(CN2C(=O)c3oc4ccc(C)cc4c(=O)c3C2c2ccc(O)cc2)cc1 (stereo not drawn)	·	7.2%	10.5	·	·
CC(C)(C)N1C(=O)NC(=O)/C(=C\c2ccc3c(c2)CCN3CCCCl)C1=O	?	?	40.4	3.5%	-17.5%
Cc1cccn2c(=O)c3cc(C(=O)NCC4CCCO4)c(=N)n(C4CCCC4)c3nc12 (stereo not drawn)	-20.2%	0.2%	1.0	?	-0.5%
CC(OC(=O)c1ccc(O)cc1)C(=O)Nc1nc(-c2ccccc2)cs1 (stereo not drawn)	?	-9.0%	68.3	6.57µM*	·
COCCNC(=O)C1(C)CCN(C(=O)c2cc(-c3cccs3)oc2C)C1 (stereo not drawn)	·	·	-20.9	·	·
Cc1sc2nc(SCc3nc(-c4cccs4)no3)n(-c3ccccc3)c(=O)c2c1C	?	16.9%	10.5	?	-4.0%
SMILES	Pf growth 96h	Sm TGR block	HCMV antiviral	Pf growth 48h	FBPA Giardia inh
Cc1ccccc1-n1ncc2c([N+](=O)[O-])cc([N+](=O)[O-])cc21	?	-25.9%	-10.9	9.28µM*	-0.2%
CC(C)CC(c1nnnn1C1CCCCC1)N1CCN(C(=O)c2ccco2)CC1 (stereo not drawn)	?	-10.6%	54.8	?	·
c1ccc(N2CCN(c3nc4ccccc4n4cnnc34)CC2)cc1	4.15µM*	4.1%	-38.0	·	3.9%
O=C(CCCCC(=O)NN=Cc1ccccc1O)NN=Cc1ccccc1O	·	·	11.6	·	·
COc1ccc(C(CNC(=O)C(C)Oc2ccc(Br)cc2)N2CCCCC2)cc1 (stereo not drawn)	?	1.0%	-19.6	13.1µM*	·
CCOC(=O)[C@@H](C)N(Cc1ccc(OC)cc1)S(=O)(=O)N(Cc1ccccc1)[C@H](C(=O)OC)C(C)C	?	-7.6%	-79.5*	10.4µM*	·
c1ccc(Nc2nc3ccccc3n3nnnc23)cc1	-61.4%	-7.2%	50.9	?	4.0%
O=C1[C@H]2[C@H]3[C@H](O)[C@H](O)C/C(=N/OCc4ccccc4)[C@@H]3CC[C@@H]2C(=O)N1Cc1ccccc1	·	·	·	·	3.3%[12.9 µM]
COc1ccc2nc(C)cc(SCC(=O)N/N=C/c3cccc4ccccc34)c2c1	?	-0.8%	-68.2*	?	10.0%
Cn1nc(CC(=O)NC2CCCCCC2)c2ccccc2c1=O	9.8%	0.0%	-72.2*	·	-4.2%
C/C(=N\NC(=O)c1cc(Br)ccc1O)c1ccccn1	?	0.8%	39.1	?	-5.1%
CC1(C)Cc2cccc(Oc3ccc(S(=O)(=O)N4CCCCC4)cn3)c2O1	?	0.7%	-25.1	13.1µM*	-5.2%
Cc1cc(=O)oc(C)c1C(=O)NCc1ccco1	39.7%	44.7µM*	-18.9	29.9%	-12.8%
CCCC(=O)O[C@]1(C(=O)CCl)[C@H](C)C[C@@H]2[C@H]3CCC4=CC(=O)C=C[C@]4(C)[C@@]3(F)C(=O)C[C@@]21C	1.9µM*	·	·	?	·
CN(CCO)C1=NS(=O)(=O)c2cc([N+](=O)[O-])ccc21	-27.0%	-25.3%	-38.9	4.15µM*	10.7%
COCCCNC(=S)N1CCN(c2nc(-c3ccc(Cl)cc3)cs2)CC1	·	·	-92.1*	·	·
COc1ccc(Nc2nnc(-c3ccc(C)c(S(N)(=O)=O)c3)c3ccccc23)cc1	·	-7.9%	?	·	·
CC(C)(C)Nc1nc(C#N)nc(Nc2ccccc2)n1	·	·	·	·	-10.6%
CCCOc1ccc(C(=O)N/N=C/c2c[nH]c3ccc(Br)cc23)cc1	?	12.7%	-30.5	13.8%	8.4%

Bioassay records from PubChem BioAssay.
